Experimental data from the supplement of paper PMC8387472.

Columns and labels:
Details in all cases: mESC; 2uM; 72 h treatment, harvest day 5
Kenpaullone = compound: O=C1Cc2c([nH]c3ccc(Br)cc23)-c2ccccc2N1 [Kenpaullone]; test: fraction of microhomology deletions among edited reads; higher = more MH deletions
Genistein = compound: O=c1c(-c2ccc(O)cc2)coc2cc(O)cc(O)c12 [Genistein]; test: as above
[1] = compound: O=c1cc(N2CCOCC2)oc2c(-c3ccc4c(c3)OCCO4)csc12; test: as above
Mercaptopurine (6-MP) = compound: S=c1[nH]cnc2nc[nH]c12 [Mercaptopurine (6-MP)]; test: as above
[2] = compound: S=c1nc[nH]c2nc[nH]c12 [6-Mercaptopurine (6-MP) Monohydrate]; test: as above
[3] = compound: CC(=O)O/N=C1\C(=O)N(Cc2cc(Cl)ccc2Cl)c2ccc(Cl)cc21; test: fraction of 1-bp insertions among edited reads; higher = more 1-bp insertion outcomes
[4] = compound: CC(C)(C#N)c1ccc(N2C(=O)OCc3cnc4ccc(-c5cnc6ccccc6c5)cc4c32)cc1; test: as above
[5] = compound: CCCCOc1c(C(=O)c2c(F)cc(C)cc2F)c[nH]c2nncc1-2; test: as above
[6] = compound: CCN1CCN(CC(=O)Nc2ccc(-c3cccc4c(=O)cc(N5CCOCC5)oc34)c3sc4ccccc4c23)CC1; test: as above
[7] = compound: CCc1c2c(nc3ccc(OC(=O)N4CCC(N5CCCCC5)CC4)cc13)-c1cc3c(c(=O)n1C2)COC(=O)[C@]3(O)CC [Irinotecan HCl Trihydrate]; test: as above
[8] = compound: CCn1c(=O)c(-c2ccc(Cl)cc2Cl)cc2cnc(Nc3ccc(N4CCNCC4)c(F)c3)nc21; test: as above
[9] = compound: CNc1ccc([N+](=O)[O-])c(Nc2ccc3[nH]ncc3c2)n1; test: as above
Rifapentine = compound: CO[C@H]1/C=C/O[C@@]2(C)Oc3c(C)c(O)c4c(O)c(c(/C=N/N5CCN(C6CCCC6)CC5)c(O)c4c3C2=O)NC(=O)/C(C)=C\C=C\[C@H](C)[C@H](O)[C@@H](C)[C@@H](O)[C@@H](C)[C@H](OC(C)=O)[C@@H]1C [Rifapentine]; test: as above
[10] = compound: COc1ccccc1-c1cc(Nc2cccc(CS(N)(=O)=O)c2)ncn1; test: as above
[11] = compound: C[C@@H]1CN(CC(=O)Nc2ccc3c(c2)Cc2cccc(-c4cc(=O)cc(N5CCOCC5)o4)c2S3)C[C@H](C)O1; test: as above
[12] = compound: Cc1cc(C)nc(SCC(=O)Nc2ncc(Cc3cccc4ccccc34)s2)n1; test: as above
[13] = compound: Cc1ccc(C(=O)NCCCCCC(=O)Nc2ccccc2N)cc1; test: as above
[14] = compound: Cc1cccc(CC(=O)N2CCc3c2ccc(-c2cn(C)c4ncnc(N)c24)c3F)n1; test: as above
[15] = compound: NC(=O)c1ccc2nc(-c3ccc(Oc4ccc(Cl)cc4)cc3)[nH]c2c1 [Chk 2 inhibitor II (BML-277)]; test: as above
Tucidinostat (Chidamide) = compound: Nc1cc(F)ccc1NC(=O)c1ccc(CNC(=O)/C=C/c2cccnc2)cc1 [Tucidinostat (Chidamide)]; test: as above

Target	fraction of microhomology deletions among edited reads (Kenpaullone)	fraction of microhomology deletions among edited reads (Genistein)	fraction of microhomology deletions among edited reads [1]	fraction of microhomology deletions among edited reads (Mercaptopurine (6-MP))	fraction of microhomology deletions among edited reads [2]	fraction of 1-bp insertions among edited reads [3]	fraction of 1-bp insertions among edited reads [4]	fraction of 1-bp insertions among edited reads [5]	fraction of 1-bp insertions among edited reads [6]	fraction of 1-bp insertions among edited reads [7]	fraction of 1-bp insertions among edited reads [8]	fraction of 1-bp insertions among edited reads [9]	fraction of 1-bp insertions among edited reads (Rifapentine)	fraction of 1-bp insertions among edited reads [10]	fraction of 1-bp insertions among edited reads [11]	fraction of 1-bp insertions among edited reads [12]	fraction of 1-bp insertions among edited reads [13]	fraction of 1-bp insertions among edited reads [14]	fraction of 1-bp insertions among edited reads [15]	fraction of 1-bp insertions among edited reads (Tucidinostat (Chidamide))
20.0 (DMSO control at this site: 1-bp insertion 0.349, MH deletion 0.138, edited 0.084) TACAGGTGTAGACTGGTTACGTGGCTGCGGAATTGACTGGTTACGTGGCTGCGGAATTTTG	0.181	0.197	0.176	0.2	0.243	0.29	0.248	0.373	0.0738	0.285	0.317	0.438	0.293	0.345	0.47	0.3	0.315	0.355	0.233	0.348
34.0 (DMSO control at this site: 1-bp insertion 0.184, MH deletion 0.385, edited 0.103) ATTATAGGACCCTGAGGGAGCAGAGATGTGGGAATGGGGGCCGAGCCAATTGTGATGTAAG	0.473	0.534	0.476	0.424	–	0.157	0.154	0.172	0.0647	0.184	0.153	0.199	0.159	0.169	0.361	0.165	0.208	0.197	0.148	0.184
43.0 (DMSO control at this site: 1-bp insertion 0.134, MH deletion 0.714, edited 0.104) AGTTTAACTTACTCCGGCCAAAAAAGAACTGCACCTCTGGAGCGGGTTAGTGGTGGTGGTA	0.658	0.671	0.688	0.614	0.592	0.0687	0.0941	0.0843	0.0439	0.113	0.0588	0.0932	0.0993	0.101	0.118	0.0918	0.0831	0.0629	0.1	0.0828
45.0 (DMSO control at this site: 1-bp insertion 0.017, MH deletion 0.666, edited 0.101) TTACACAGCATGAACTGCTAGGTGATGATGTCAGATTCGGTTTTACTAACTTCTCCAAAAA	0.561	0.601	0.67	0.614	0.557	0.0284	0.0222	0.0249	0.016	0.0413	0.0237	0.0246	0.0255	0.037	0.0735	0.0352	0.0235	0.0353	0.0266	0.0198
18.0 (DMSO control at this site: 1-bp insertion 0.114, MH deletion 0.789, edited 0.094) GCGCAAGTGCATAAGTTTTTCTTAAGGCGTGCCTTTAAGGCGTGCCTTTGTCGGTCCTGGA	0.759	0.797	0.833	0.734	0.733	0.0913	0.0901	0.103	0.0252	0.109	0.0919	0.103	0.103	0.109	0.18	0.105	0.113	0.128	0.0891	0.0964
